Results on eight molecules are retold here after PubChem BioAssay (Tox21).

Experiment [1] can be described thus: qHTS assay to test for compound auto fluorescence at 535 nm (green) in HEK293 cells (AID 720680). On the technique in general: In qHTS, concentration-response curves come from the screen itself.
The nature of experiment [2]: qHTS assay to test for compound auto fluorescence at 460 nm (blue) in HEK293 cell free culture (AID 720681). The method, boiled down:
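Test compounds were pinned into cell-free culture medium (DMEM with 10% FBS) and fluorescence was read directly at Ex/Em 405/460 nm. Signals were expressed as fluorescence equivalents of triamterene, with DMSO vehicle as control.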

Experiment [3] is described as follows: qHTS assay to test for compound auto fluorescence at 535 nm (green) in HEK293 cell free culture (AID 720682). In a few lines:
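Green-label autofluorescence (485 nm excitation, 535 nm emission) measured on compound added to cell-free culture medium (DMEM, 10% FBS). Output is expressed relative to fluorescein.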

Experiment [4] is described as follows: qHTS assay to test for compound auto fluorescence at 590 nm (red) in HEK293 cell free culture (AID 720683). The method, boiled down: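 Tox21 10K library compounds were pinned into cell-free DMEM with 10% FBS and fluorescence was read at excitation 540 nm. Activity is expressed as Rose Bengal sodium equivalency.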
The nature of experiment [5]: qHTS assay to test for compound auto fluorescence at 590 nm (red) in HepG2 cell free culture (AID 720684). In a few lines:
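Ex 540 / Em 590 nm read of compound in cell-free MEM (10% FBS). Rose Bengal sodium reference.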

A short description of experiment [6]: qHTS assay to test for compound auto fluorescence at 460 nm (blue) in HepG2 cell free culture (AID 720685). In a few lines: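 Cell-free plates of MEM plus 10% FBS received 23 nL compound or DMSO vehicle; blue-channel (405/460 nm) intensity scored against triamterene as reference fluorophore.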
Experiment [7] is described as follows: qHTS assay to test for compound auto fluorescence at 535 nm (green) in HepG2 cell free culture (AID 720686).
The nature of experiment [8]: qHTS assay to test for compound auto fluorescence at 460 nm (blue) in HepG2 cells (AID 720687). In a few lines: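 Cells (2,000/well in MEM with 10% FBS) attached overnight at 37 C, then were exposed to compound or DMSO for 1 hr at 37 C, 5% CO2. Fluorescence read at Ex/Em 405/460 nm, expressed as triamterene-equivalent signal.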
For experiment [9], the target named is Glucocorticoid receptor (Homo sapiens) (UniProt P04150). As to the kind of experiment: qHTS assay to identify small molecule agonists of the glucocorticoid receptor (GR) signaling pathway (AID 720691; active = well fitted activation curve with a large enough effect in the signal ratio in the repeat runs, not every such curve was filed as active; the % refers to the signal ratio). The method, boiled down: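 Cells: GR-bla HeLa, endogenous GR with stably integrated GRE-beta-lactamase reporter. Treatment 18 h, 37 C, compounds delivered in DMSO. Detection via LiveBLAzer B/G FRET substrate, 2 h RT, fluorescence intensity.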

Experiment [10] in a line: qHTS assay to identify small molecule antagonists of the glucocorticoid receptor (GR) signaling pathway - cell viability counter screen (AID 720693). Note: nearly all actives have a fitted effect of over 55% in size.
The nature of experiment [11]: qHTS assay for identifying genotoxic compounds that show differential cytotoxicity against isogenic chicken DT40 cell lines with known DNA damage response pathways - wild type cell line (AID 743012). Note: nearly all actives have a fitted effect of over 60% in size. Note: potency is the fitted concentration of half-maximal effect. The method, boiled down:
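Luminescent ATP viability signal (CellTiter-Glo, 30 min RT) recorded after wild type DT40 cells were incubated with compounds for 40 h at 37 C/5% CO2.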

The nature of experiment [12]: qHTS assay for identifying genotoxic compounds that show differential cytotoxicity against isogenic chicken DT40 cell lines with known DNA damage response pathways - Rev3 mutant cell line (AID 743014). Note: nearly all actives have a fitted effect of over 55% in size. Note: potency is the fitted concentration of half-maximal effect.
Experiment [13] can be described thus: qHTS assay for identifying genotoxic compounds that show differential cytotoxicity against isogenic chicken DT40 cell lines with known DNA damage response pathways - Rad54/Ku70 mutant cell line (AID 743015). Note: nearly all actives have a fitted effect of over 60% in size. Note: potency is the fitted concentration of half-maximal effect.
Experiment [14] can be described thus: qHTS assay to identify small molecule antagonists of the androgen receptor (AR) signaling pathway - cell viability counter screen (AID 743033; note: nearly all actives have a fitted effect of over 45% in size).
Experiment [15] in a line: qHTS assay to identify small molecule antagonists of the androgen receptor (AR) signaling pathway using the MDA cell line - cell viability counter screen (AID 743041; note: nearly all actives have a fitted effect of over 45% in size). The method, boiled down:
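In this qHTS counter assay, fluorescence intensity after CellTiter-Fluor addition indicated viability of MDA-kb2 AR-luc cells given compounds and R1881 for 16 h at 37C.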

Experiment [16] addresses Glucocorticoid receptor (Homo sapiens) (UniProt P04150). Kind of experiment: qHTS assay to identify small molecule antagonists of the glucocorticoid receptor (GR) signaling pathway (AID 720692; active = well fitted inhibition curve with a large enough effect in the signal ratio in the repeat runs, not every such curve was filed as active; the % refers to the signal ratio; note: potency is the fitted concentration of half-maximal effect). In a few lines:
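Quantitative HTS in antagonist format: HeLa cells expressing endogenous GR and a stably integrated GRE-bla reporter, stimulated with 5 nM dexamethasone (final) alongside test compounds for 18 h.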

A number with no mark means an inactive call. Records with an inconclusive call do not appear. Active and inactive are the calls of the source. Unless noted, calls come from the whole dose curve; as a rule, active = well fitted curve in the direction sought with a large enough effect in the repeat runs; inconclusive = weak or mixed curves; inactive = no such curve, though single readings can be large; an effect the other way counts as inactive or inconclusive.

Sequence of Glucocorticoid receptor (Homo sapiens) (P04150 whole entry, looked up): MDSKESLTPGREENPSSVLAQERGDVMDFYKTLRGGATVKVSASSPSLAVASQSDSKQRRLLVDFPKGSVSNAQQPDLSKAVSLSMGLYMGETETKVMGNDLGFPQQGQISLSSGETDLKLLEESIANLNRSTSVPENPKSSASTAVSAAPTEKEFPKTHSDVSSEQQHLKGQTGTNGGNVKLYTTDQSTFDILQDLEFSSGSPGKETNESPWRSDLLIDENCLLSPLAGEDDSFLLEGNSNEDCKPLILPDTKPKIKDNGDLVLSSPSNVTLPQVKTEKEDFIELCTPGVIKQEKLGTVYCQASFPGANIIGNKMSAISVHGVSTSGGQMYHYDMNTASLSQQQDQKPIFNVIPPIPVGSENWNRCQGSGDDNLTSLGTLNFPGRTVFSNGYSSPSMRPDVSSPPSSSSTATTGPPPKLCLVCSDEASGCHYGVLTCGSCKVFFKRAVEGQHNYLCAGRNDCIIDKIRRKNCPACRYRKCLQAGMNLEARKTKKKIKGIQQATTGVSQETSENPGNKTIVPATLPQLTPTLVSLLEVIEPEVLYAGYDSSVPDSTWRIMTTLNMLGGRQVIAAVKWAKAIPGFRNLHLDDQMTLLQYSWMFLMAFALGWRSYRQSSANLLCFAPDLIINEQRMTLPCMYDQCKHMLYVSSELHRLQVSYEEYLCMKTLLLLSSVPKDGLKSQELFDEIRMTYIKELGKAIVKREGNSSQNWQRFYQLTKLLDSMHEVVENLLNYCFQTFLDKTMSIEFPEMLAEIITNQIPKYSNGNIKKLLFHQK

As for `CCCCCCCCCC=O`, the result in experiment [1], in experiment [3], in [4], in experiment [5] and in experiment [7] was inactive. Besides, the Potency entry in [2], in [6], in experiment [8], in experiment [9], in experiment [10] and in [11] was “inactive” throughout. For the same molecule, the Potency entry in experiment [12], in [13], in experiment [14] and in experiment [15] was “inactive” each time.

Take `C=CC(=O)OCC(C)OCC(C)OCC(C)OC(=O)C=C` (centres undefined): the result in [1], in experiment [3], in experiment [4], in experiment [5] and in [7] was inactive. Also, the Potency result in [2], in experiment [6], in experiment [8], in experiment [9] and in experiment [15] was “inactive” each time. For the same molecule, the Potency in experiment [16] is 43.6 µM (active); in experiment [11], 15.4 µM (active); in [12] it was 19.3 µM (active); in experiment [13], 17.2 µM (active).

For the molecule `Cn1c(N)nc2nc[nH]c2c1=O`, the outcome in experiment [1], in [3], in [4], in experiment [5] and in experiment [7] was inactive. The Potency result in experiment [2], in [6], in [8], in experiment [9], in experiment [16] and in experiment [10] was “inactive” throughout. For the same molecule, the Potency result in experiment [12], in experiment [14] and in [15] was “inactive” in each case.

For `Cn1sccc1=O`, the outcome in experiment [1], in [3], in [4], in [5] and in experiment [7] was inactive. Moreover, the Potency entry in experiment [2], in experiment [6], in experiment [8], in experiment [9], in experiment [10] and in [15] was “inactive” in each case. The Potency in experiment [11] was 2.43 µM (active); in experiment [12] it was 3.06 µM (active); in experiment [13] it was 4.86 µM (active).

Turning to `CCN(CC)CCNC(C(=O)OCCC(C)C)c1ccccc1` (centres undefined), the molecule was classed as inactive in experiment [1], in experiment [3], in experiment [4], in experiment [5] and in experiment [7]. The Potency result in experiment [2], in experiment [6], in [8], in experiment [9], in [16] and in experiment [10] was “inactive” throughout. For the same molecule, the Potency entry in experiment [14] and in [15] was “inactive” in each case. For the same molecule, in experiment [11], the Potency was 26.6 µM (active).

`CCOc1cc(OCC)c(C(=O)CCC(=O)O)cc1OCC`: the molecule was called inactive in experiment [1], in experiment [3], in experiment [4], in experiment [5] and in experiment [7]. The Potency result in experiment [2], in experiment [6], in experiment [8], in experiment [9], in [16] and in [10] was “inactive” throughout. The Potency entry in [11], in [14] and in [15] was “inactive” each time.

Turning to `CNS(=O)(=O)Cc1ccc2[nH]cc(CCN(C)C)c2c1`, the molecule was called inactive in experiment [1], in experiment [3], in [4], in experiment [5] and in [7]. Moreover, the Potency result in experiment [2], in experiment [6], in experiment [8], in [9], in experiment [10] and in experiment [11] was “inactive” throughout. Also, the Potency entry in [12], in experiment [13] and in experiment [15] was “inactive” each time.

For `CN1CCN(C2=Nc3cc(Cl)ccc3Nc3ccccc32)CC1`, the result in experiment [1], in [3], in experiment [4], in [5] and in [7] was inactive. In addition, the Potency result in experiment [2], in [6], in [8], in [9], in experiment [10] and in experiment [14] was “inactive” each time. Besides, the Potency entry in experiment [15] was “inactive”. The Potency is 21.1 µM (active) in [11], 26.6 µM (active) in experiment [12] and 26.6 µM (active) in experiment [13].
